From PubChem BioAssay
MITF primary – MITF inhibitors, primary screen, biochemical, AlphaScreen, human; Microphthalmia-associated transcription factor (Homo sapiens), O75030; AlphaScreen MITF homodimerization, bead proximity signal; inhibition, % at 2.6 µM; actives 0.91% (n = 650,000); AID 1259374, 2018; in the data active means inhibition above about 50%;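 further: 0% = vehicle wells with protein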
Target sequence (O75030 whole entry, looked up): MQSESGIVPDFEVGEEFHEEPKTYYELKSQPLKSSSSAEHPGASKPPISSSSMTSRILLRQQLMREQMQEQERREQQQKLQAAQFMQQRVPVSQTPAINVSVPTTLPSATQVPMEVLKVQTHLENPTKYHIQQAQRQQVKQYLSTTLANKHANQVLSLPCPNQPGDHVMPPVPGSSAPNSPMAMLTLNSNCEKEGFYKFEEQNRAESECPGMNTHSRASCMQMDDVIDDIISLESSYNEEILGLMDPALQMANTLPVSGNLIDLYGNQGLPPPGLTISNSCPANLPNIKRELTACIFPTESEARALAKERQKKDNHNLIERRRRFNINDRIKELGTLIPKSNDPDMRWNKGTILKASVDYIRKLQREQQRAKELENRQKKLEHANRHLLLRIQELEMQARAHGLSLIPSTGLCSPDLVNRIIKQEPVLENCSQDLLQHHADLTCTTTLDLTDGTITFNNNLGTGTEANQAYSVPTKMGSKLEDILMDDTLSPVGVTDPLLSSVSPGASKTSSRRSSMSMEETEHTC
FBW7 activator – FBW7 E3 ligase activators, primary screen, biochemical, AlphaScreen, human | F-box/WD repeat-containing protein 7 (Homo sapiens), Q969H0 | AlphaScreen FBW7–phospho-cyclin E peptide binding, activator screen | normalized activity (activation), % at 26.1 µM | actives 0.13% (n = 650,000); in the data active means normalized activity above about 1.9%;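 further: purified mutant Fbw7 with reduced substrate affinity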
GPR151 ag – activators of human GPR151, primary screen, cell-based, PathHunter beta-arrestin, luminescence; G-protein coupled receptor 151 (Homo sapiens), Q8TDV0; PathHunter beta-arrestin GPR151 cells; activation, % at 11.2 µM; actives 1% (n = 650,000); in the data active means activation above about 4.9%;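 further: 0% = median of compound wells and 100% = cells with positive control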
TEAD-YAP inh – TEAD-YAP interaction inhibition, primary screen, TEAD-YAP interaction inhibitor project, luminescence, HEK-TIYL cells. TEAD-Gal4/YAP UAS-luciferase luminescence. inhibition, % at 9.12 µM. actives 1.4% (n = 640,000); in the data active means inhibition above about 32%;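 further: 0% = median of test compound wells and 100% = reference inhibitor wells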
Numbers without * were called inactive; nt = not tested or not shown. Sampled rows, rich in hits. Any-hit rate of the full collection: about 3.5%.

SMILES	MITF primary	FBW7 activator	GPR151 ag	TEAD-YAP inh
CCOc1ccc(Nc2c(C(=O)N3CCOCC3)cnc3ccccc23)cc1	-4.3	-0.1	-0.4	42.4*
COc1ccc(CN2CCCCC2)cc1OC	9.3	0.0	-0.3	6.9
COC(=O)c1ccc(CN2C(=O)C(C)Oc3ncc(C(F)(F)F)cc32)o1 (stereo not given)	-1.3	-0.1	-0.5	1.4
COc1cc(C2C3=C(CCCC3=O)Nc3ccc4ncccc4c32)ccc1OC(C)=O (stereo not given)	17.3	0.0	1.2	54.4*
COc1ccc(OC)c(-n2c(=S)sc3c(=O)n(-c4ccccc4C)c(SC)nc32)c1	2.8	-0.1	-1.7	-8.1
CC1CCCCN1Cc1cc(Cl)c2cccnc2c1O (stereo not given)	29.7	-1.1	0.6	72.8*
COc1cccc(C(=O)N2CCN(S(=O)(=O)c3ccc4ccccc4c3)CC2)c1OC	11.6	0.0	-1.8	-5.5
COc1ccc(-c2cn(-c3ccccc3)c3[n+]2CCS3)cc1	8.6	-0.1	0.0	32.3*
c1ccc2c(-c3cc(NC4CC4)ncn3)csc2c1	12.7	0.5	-0.8	35.0*
Cc1ccc(Nc2nc(-c3c(C)nc4ccccn34)cs2)cc1	14.9	0.0	1.8	53.3*
Cc1cncc2cccc(NC3CCCN(C(=O)C(O)c4ccc(Cl)cc4)C3)c12 (stereo not given)	7.3	-0.1	1.6	42.1*
O=C(NC1CCCCCC1)/C(=C/c1ccco1)n1nnnc1-c1ccccc1	7.3	0.3	0.7	34.5*
Cc1cn2c(nc1=O)OCC1OC2CC1O (stereo not given)	8.0	0.0	1.4	11.4
CN1C(=O)c2ccccc2CC1(C)C	10.4	0.3	0.2	-1.5
CC1=NN(c2ccc(Cl)c(C(=O)O)c2)C(=O)/C1=C/c1sccc1C	6.5	-0.2	-0.5	-1.3
CCN(CC)S(=O)(=O)c1ccc(OC)c(NS(=O)(=O)c2ccccc2[N+](=O)[O-])c1	-16.5	-0.1	1.5	-11.2
Fc1ccccc1-c1cnn2ccc(NCc3cccnc3)nc12	12.7	0.0	0.3	41.6*
CC1=NN(c2ccccc2)C(=O)C1N=Nc1cccc(O)c1 (stereo not given)	26.4	-0.7	-0.9	48.7*
CCN(CC)C(=O)c1sc2ncnc(N3CCN(c4ccccc4)CC3)c2c1C	27.0	2.0*	0.0	8.0
CCOC(=O)C1=C(C(=O)OCC)SC(=C2C(=S)C(C)(C)N(C(=O)CC)c3cc(OCC)ccc32)S1	3.0	-0.2	0.3	6.0
Cc1cc(C(=O)CN(Cc2ccccc2)S(=O)(=O)c2cccs2)c(C)n1C	7.0	0.1	0.0	-1.8
O=C(Nc1cccc(NC(=O)c2ccc(-c3cccc([N+](=O)[O-])c3)o2)c1)c1ccco1	21.0	0.2	-0.7	10.9
CCC(CO)Nc1ccc2ncc(-c3ccccc3F)n2n1 (stereo not given)	2.4	0.6	-1.2	41.5*
O=C(Cn1cncn1)c1ccc2c(c1)CCO2	11.3	0.2	2.0	4.2
Cc1ccc(NC(=O)NC23CC4CC(CC(C4)C2)C3)cc1NC(=O)NC12CC3CC(CC(C3)C1)C2	0.9	0.0	-0.1	-0.3
SMILES	MITF primary	FBW7 activator	GPR151 ag	TEAD-YAP inh
CCOC(=O)c1c(C)[nH]c(C)c1C(=O)COC(=O)CSc1nc2ccccc2o1	9.0	0.1	0.1	-7.6
CN1CCN(C(=O)c2cc(-c3ccc(Br)cc3)on2)CC1	1.7	-0.2	-1.0	-42.9
COc1ccc(-c2nsc3c(N4CCCCC4)ncnc23)cc1	-12.4	0.1	-0.9	83.1*
COCCn1c(SCC(=O)NC2CCCC2)nnc1-c1ccncc1	-0.2	0.0	-0.1	-2.9
CC1CCc2nc(NC(=O)c3ccco3)sc2C1 (stereo not given)	-4.3	0.1	-6.5	73.9*
c1cncc(Nc2nc3ncnc(Nc4ccc(N5CCOCC5)cc4)c3[nH]2)c1	3.1	-0.2	-2.0	25.3
O=C(O)c1cccc(S(=O)(=O)N2c3cccc4cccc(c34)S2(=O)=O)c1	3.0	0.0	-2.3	-5.1
COc1cc(Nc2cc(N3CCCC3)c3noc4c3c2C(=O)c2ccccc2-4)cc(OC)c1OC	1.9	0.0	0.6	0.0
